Laboratory results as given in PubChem BioAssay AID1159583 (ICCB-Longwood Screening Facility, Harvard Medical School, 2016).
“And” between values parts separate entries of the source, which are not always exact repeats. Equal entries are not always repeated. Out of some 300,000 compounds screened, about 310 (0.1%) were called active. No stated cut-off is given here; in the data, active means fluorescence inhibition mostly above about 23% (no sharp cut-off); inactive means mostly below about 17%. For the sample, actives were picked, then their nearest neighbours and some compounds at random.

experiment: hypoxia reporter signal reduction in M. tuberculosis – fluorescence, absorbance growth readout, primary screen (AID 1159583); conditions: M. tuberculosis hypoxia-regulated fluorescent reporter, stronger effect = higher value, concentration not given here; growth inhibition: measured here: M. tuberculosis growth (absorbance)

SMILES | fluorescence inhibition | growth inhibition
CC(C)(C)NS(=O)(=O)c1ccc(NC(=O)NC2CCCCC2)cc1 | 3.29% (inactive) | 2.76%
CCOC(=O)C(=Cc1ccc(C)cc1)NC(=O)c1ccccc1 | 1.97% (inactive) | 2.94%
Cc1ccc(F)c(C2C3C=CCC[C@@]3(C)C(=O)N2Cc2ccccc2)c1 (stereo partly specified) | 0.237% (inactive) | 4.91%
COc1ccc(Cl)cc1C(=O)NN=Cc1ccc(N2CCOCC2)cc1 | -1.94% (inactive) | 6.35%
CCOC(=O)C1C2COc3ccc(OC)cc3C2N2C(=O)c3cc(OC)ccc3NC(=O)[C@@]12C (stereo partly specified) | -0.571% (inactive) | -0.925%
Cc1c(C=NNC(=O)c2ccc(F)cc2)cnn1C | 2.95% (inactive) | 1.5%
CCCCN1C(N)=NCC1CCCCN (stereo unspecified) | 3.89% (inactive) | 4.01%
COC(=O)C1=C(C)N(Cc2ccccc2)C(=NCc2ccco2)NC1c1cccc(F)c1 (stereo unspecified) | -3.36% (inactive) | 4.01%
O=C1CC2c3c(cccc3CN1Cc1ccc(F)cc1)CC(O)C2O (stereo unspecified) | 13.8% (inactive) | 7.24%
CC(Cc1ccccc1)=NNC(=O)CNC(=O)c1cccc(Br)c1 | -10% (inactive) | -2.78%
C/C(C=NNC(=O)Cc1cccs1)=C\c1ccco1 | 8.51% (inactive) | 5.57%
O=C(NC1CCCCC1)C1CC=CC2CCN(C3CCCCC3)C(=O)C21 (stereo unspecified) | 8% (inactive) | 14.6%
CC1CC2C3CCC4=CC(=O)C=C[C@]4(C)[C@@]3(F)C(O)C[C@]2(C)C1C(=O)CO (stereo partly specified) | -3.35% (inactive) | 0.308%
CC(C)C(=NNC(=O)Nc1ccccc1)c1ccccc1 | 3.82% (inactive) | 6.86%
CN(C)c1ccc(C=NNC(=O)c2nonc2N)cc1[N+](=O)[O-] | 2.61% (inactive) | -5.42%
CCCCN=C1NC(=Cc2ccco2)C(=O)N1c1ccccc1 | 8.24% (inactive) | 10.9%
COc1ccc(C2CC(=O)C=C(c3ccc(Cl)cc3C)C2)cc1 (stereo unspecified) | 14.8% (inactive) | 2.62%
COCCCNC(=S)NN=Cc1ccc(N(C)C)cc1 | 11.6% (inactive) | 2.41%
COc1cc(C=NNC(=O)C(=O)NCc2cccnc2)cc(OC)c1OC | 11.1% (inactive) | 2.3%
CC(=NNC(=O)c1c(C)nc2ccccn12)c1ccc(C(C)(C)C)cc1 | -2.47% (inactive) | 18.1%
COc1ccc(Cl)cc1NC(=O)CC(C)=NNC(=O)COc1ccc(C)cc1 | 13.3% (inactive) | 3.14%
O=[N+]([O-])c1ccc(Cl)cc1NN=Cc1ccncc1 | 6.88% (inactive) | -1.48%
O=C(CNC(=O)c1ccc2c(c1)OCCO2)NN=Cc1ccc(Cl)cc1 | -0.656% (inactive) | 8.25%
Cc1ccc(C=NNC(=O)Nc2ccccc2)o1 | 14.8% (inactive) | 5.33%
O=C(O)c1cccc2c1-c1ccccc1C2=NNc1ccccc1 | 1.02% (inactive) | -10.1%
C=CCn1c(SCc2ccc(C(=O)NCCO)cc2)nc2ccccc2c1=O | 9.54% (inactive) | 8.96%
O=C(Cc1cccs1)NN=C/C=C/c1ccco1 | 8.6% (inactive) | 14.2%

SMILES | fluorescence inhibition | growth inhibition
Cc1cc(C(=O)NN=Cc2cn[nH]c2-c2ccccc2)cs1 | -3.45% (inactive) | -1.59%
CCc1ccc(/C=C2\SC(N3CCOCC3)=NC2=O)cc1 | -2.06% (inactive) | 6.4%
CC(=NNC(=O)c1csc(C)c1C)c1ccco1 | 12.3% (inactive) | 18.1%
CCc1ccc(S(=O)(=O)NN=Cc2ccc3c(c2)OCO3)cc1 | 1.76% (inactive) | -2.08%
CC(=NNC(=O)c1cc2ccccc2cc1O)c1ccc2c(c1)OCO2 | -11.6% (inactive) | 0.0347%
C=CCNC(=S)N=c1sccn1C | 6.54% (inactive) | -7.89%
COC(=O)c1ccc(C=NNC(=O)c2ccc3nc[nH]c3c2)cc1 | 3.23% (inactive) | -1.77%
Cc1cc(C)nc(N=C(N)C2=C(O)CC(C)(C)CC2=O)n1 | 8.68% (inactive) | 10.4%
Cc1cc(C=NO)c(C)n1-c1ccccc1 | 10.5% (inactive) | 1.78%
O=C(Cc1cc(=O)[nH][nH]1)NN=Cc1ccccc1Cl | -6.7% (inactive) | 3.17%
Cc1ccc(-c2c(C(=O)NN=Cc3ccc(C)o3)nnn2-c2nonc2N)cc1 | 3.86% (inactive) | 8.97%
CC(=NNC(=O)OC(C)(C)C)c1ccc(-n2ccnc2)cc1 | 11.1% (inactive) | 15.9%
O=C(NN=Cc1c[nH]c2ccccc12)c1cc2ccccc2o1 | 0.899% (inactive) | 8.76%
COc1ccc(C(=O)NN=C(c2ccccc2)c2ccccn2)cc1 | -1.57% (inactive) | 6.08%
O=C(O)CC1c2cc(C(F)(F)F)ccc2S(=O)(=O)N1C1CCCCC1 (stereo unspecified) | 13.2% (inactive) | 14.6%
O=C(NN=Cc1cccc([N+](=O)[O-])c1)c1ccc(CN2CCOCC2)cc1 | 4.86% (inactive) | 16.6%
N#CC(=NNc1cccc(F)c1)C(=O)C1CC1 | 0.893% (inactive) | -0.741%
CC(=NNC(=O)c1ccn(C)n1)c1cccc(NC(=O)c2ccncc2)c1 | -2.04% (inactive) | 6.06%
CC(C)(C)OC(=O)CC1CC=CCC(CC(=O)NC(CO)Cc2ccccc2)C(=O)NC(C(C)(C)C)COC1=O (stereo unspecified) | 0.171% (inactive) and 3.19% (inactive) | 4.91% and 7.16%
CCN(CC)S(=O)(=O)c1ccc(NN=Cc2ccc(OC)c(OC)c2OC)nc1 | 6.7% (inactive) | 6.24%
CCOC(=O)C1=C(N)n2c(sc(=Cc3ccco3)c2=O)=C(C(=O)OC)C1c1ccco1 (stereo unspecified) | -1.95% (inactive) | -7.35%
CN1C(=O)/C(=C/C=C2\SCCN2C)OC1=S | -23.3% (inactive) | 5.47%
CC(CC(=O)Nc1ccc(Cl)cc1Cl)=NNC(=O)C(=O)N1CCCC1 | 11% (inactive) | 5.91%
COC(=O)c1ccc2[nH]c(C(C)O)c(C(C)O)c2c1 (stereo unspecified) | -12.5% (inactive) | 0.422%
COC(=O)C1=C(c2ccc(OC(F)(F)F)cc2)CC2CCC1N2C(=O)NCCOc1ccc(OC)cc1 (stereo unspecified) | 0.962% (inactive) | 6.26%
Oc1ccccc1C=NNc1cccc2cccnc12 | 2.03% (inactive) | 5%
